Screening data as filed in PubChem BioAssay.
This is one part of a sample in which hits are shown more often than they occur.
GIRK2 act – activators of human GIRK2 potassium channels; calls only for hits at 25 µM; AID 1259325, 2017; HEK293-GIRK2 thallium flux, Thallos fluorescence, MPD; 0.05% of 63,000 active; G protein-activated inward rectifier potassium channel 2 (Homo sapiens), P48051; call rule not given here
Target sequence (P48051 whole entry, looked up): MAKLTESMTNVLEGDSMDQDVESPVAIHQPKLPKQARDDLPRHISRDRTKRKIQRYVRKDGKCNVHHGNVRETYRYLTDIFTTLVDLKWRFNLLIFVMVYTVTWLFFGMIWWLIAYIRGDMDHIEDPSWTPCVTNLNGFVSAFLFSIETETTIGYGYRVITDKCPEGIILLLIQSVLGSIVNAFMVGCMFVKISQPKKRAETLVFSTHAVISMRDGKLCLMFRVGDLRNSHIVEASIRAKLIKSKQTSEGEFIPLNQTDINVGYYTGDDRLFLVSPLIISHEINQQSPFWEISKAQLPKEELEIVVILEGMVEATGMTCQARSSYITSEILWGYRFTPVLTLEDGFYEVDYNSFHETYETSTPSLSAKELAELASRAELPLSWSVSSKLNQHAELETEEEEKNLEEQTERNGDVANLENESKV
* marks the source's active call; other numbers are inactive results; i = inactive; + = active, no number.

SMILES	GIRK2 act
Cc1ccc(C)c(NC(=O)Cn2c(=O)n(Cc3cccs3)c(=O)c3ncccc32)c1	i
CCOc1ccc(-c2nc(SCC(=O)NCCCOC)c(-c3ccccc3)[nH]2)cc1OC	i
O=C(Nc1ccc(S(=O)(=O)N2CCOCC2)cc1)c1cc(-c2ccncc2)nc2ccccc12	i
O=C(CSc1nc(-c2ccccc2)[nH]c1-c1ccc(F)cc1)NCC1CCCO1 (configuration not stated)	+
O=C1CC(NC(=O)c2cnn(-c3ccccc3)n2)CN1 (configuration not stated)	i
Cc1ccc(-c2nnc(CN3CCN(c4ccccc4Cl)CC3)o2)cc1	i
Cc1csc(NC(=O)c2nnn(-c3ccccc3Cl)c2-c2ccccn2)n1	+
FC(F)(F)c1ccc(CN2CC(c3nc(C4CC4)no3)C2)cc1	i
Cc1cccc(NC(=O)Cn2nc3ccc(-c4ccc(C)c(C)c4)nn3c2=O)c1	i
O=C(c1cccs1)N1CCC(Cn2c(COc3ccccc3)nc3ccccc32)CC1	i
Cc1nnc(C2CCCN(C(=O)c3cccs3)C2)s1 (configuration not stated)	i
COc1ccc(S(=O)(=O)N2CCCOC2CNC(=O)C(=O)NCc2ccccc2)cc1C (configuration not stated)	i
Cc1cc(NCCC2=CCCCC2)n2nc(C(F)(F)F)nc2n1	i
CCOc1ccc(C(=O)N2CCN(c3cc(-n4cccc4)nc(C)n3)CC2)cc1	i
COC(=O)N1CCc2ccc(Br)cc2C1C(=O)Nc1nccs1 (configuration not stated)	+
O=C(Nc1cnoc1)c1cc(Br)ccc1Cl	i
O=C(Nc1ccc(F)cc1)c1nnn(-c2ccccc2Cl)c1-c1ccccn1	i
Brc1cccc(-c2nnc(Cc3nc(-c4ccc5c(c4)OCO5)no3)o2)c1	i
O=C(CSC1CCCC1)NCCn1nc(C2CC2)n(-c2ccccc2)c1=O	i
CCSc1ccccc1C(=O)NCC#CCOc1ccccc1C(N)=O	i
Nc1c(C(=O)Nc2ccc(Cl)cc2)c2nc3ccccc3nc2n1/N=C\c1ccco1	i
O=C(NC1CCN(C(=O)c2cc(-c3ccc(F)cc3)n[nH]2)CC1)c1ccc(Cl)cc1	i
O=C(CN1C(=O)CCC1=O)NC1CCCC(OC(=O)Nc2ccc(F)cc2)C1 (configuration not stated)	i
Cc1ccc(OCCCn2c(C3CC(=O)N(C(C)(C)C)C3)nc3ccccc32)cc1 (configuration not stated)	i
Cc1ccc(NC(=O)N2CCN(c3ccc(-c4ccccc4C)nn3)CC2)cc1C	i
SMILES	GIRK2 act
O=S(=O)(NCCOc1ccc2c(c1)OCO2)c1ccc(F)c(Cl)c1	i
CC(=O)Nc1cccc(C(=O)CC2(O)C(=O)Nc3ccccc32)c1 (configuration not stated)	i
COc1ccc2c(=O)c3c(oc2c1)C(=O)N(c1nccs1)C3c1cccc(OC(C)C)c1 (configuration not stated)	i
COC(=O)N1CCc2ccc(Br)cc2C1C(=O)Nc1ccc(SC)cc1 (configuration not stated)	i
CSc1ccc(CNC(=O)c2nnn(-c3ccccc3C)c2-c2ccncc2)cc1	i
CCCCNc1nc2c(c(=O)n(C)c(=O)n2C)n1CC(O)COc1ccc(Cl)cc1 (configuration not stated)	i
COc1ccc(OCc2noc(CNC(=O)CSc3ccc(F)cc3)n2)cc1	i
Cc1cc(SCC(=O)Nc2ccccc2Br)nc(-c2ccc(F)cc2)n1	i
CCOC(=O)c1cn[nH]c1S(=O)(=O)Nc1cccc(CC)c1	i
COc1ccccc1N1CCN(CCNC(=O)C(=O)Nc2c(C)cc(C)cc2C)CC1	i
COc1ccccc1-n1nnc(C(=O)NCc2nc3ccccc3n2C)c1-c1ccccn1	i
CCOc1cc(S(=O)(=O)N(C)C2CCCCC2)ccc1F	i
CCc1nccn1CC1CCN(S(=O)(=O)C2CC2)CC1	i
CCn1cc(/C=c2/sc3n(c2=O)C(c2ccccc2)C(C(=O)Nc2ccccc2C)=C(C)N=3)c(C)n1 (configuration not stated)	i
Cc1ccccc1-n1nnc(C(=O)Nc2cccc(C(C)C)c2)c1-c1ccncc1	+
CN1C(=O)C(C)(C)COc2ccc(NC(=O)NCc3cccs3)cc21	i
CCN(CC)c1ccc(-c2noc(CN3CCCCC3C)n2)cn1 (configuration not stated)	+
COc1cccc(CNC(=O)c2nnn(-c3ccccc3Cl)c2-c2ccncc2)c1	i
O=C(Cn1ccc2ccccc21)NC1CCN(Cc2ccccc2)CC1	+
COc1ccc(C(=O)COC(=O)CCc2c[nH]c3ccccc23)cc1	i
CSc1ccc(C2C3C(=O)NC(=O)C3ON2c2ccccc2)cc1 (configuration not stated)	i
CCOC(=O)c1ccc(-n2c(C)cn3c4c(=O)n(CCN5CCOCC5)c(=O)n(C)c4nc23)cc1	i
CS(=O)(=O)c1ccc2nc(N(Cc3ccco3)C(=O)C3CCCCC3)sc2c1	+
O=C(Cn1ccn2nc(-c3ccc(Cl)cc3)cc2c1=O)N1CCN(c2ccc(F)cc2)CC1	i
CCCCOc1ccc(C(=O)NCCc2nc(C)cc(C(F)(F)F)n2)cc1	i
SMILES	GIRK2 act
CCc1ccccc1Sc1nccn2c(=O)n(CC(=O)Nc3ccc(OC)cc3)nc12	i
O=C(CCCn1cnc(-c2ccc(F)cc2)cc1=O)Nc1ccc(-c2cn3c(n2)SCC3)cc1	i
CS(=O)(=O)N1CCCc2ccc(N)cc21	i
COc1ccc(NC(=O)c2cc([N+](=O)[O-])ccc2Cl)cc1N1CCCC1=O	i
CCN(CC)c1ccc(-c2noc(CN3CCSCC3)n2)cn1	i
COC(=O)N1CCc2ccc(F)cc2C1C(=O)Nc1cccc(C)n1 (configuration not stated)	i
O=C(c1nnn(-c2ccccc2Cl)c1-c1ccccn1)N1CCN(c2ncccn2)CC1	i
CCc1[nH]nc(S(=O)(=O)NCc2ccccc2OC)c1C(=O)OC	i
COCCNC(=O)CSc1nc(-c2ccc(C)cc2)[nH]c1-c1ccccc1	i
O=c1c2nc(N3CCOCC3)sc2c(-c2ccccc2)nn1CCc1ccccc1	i
COc1cccc(S(=O)(=O)NC2(C(=O)O)CCCCC2)c1	i
CCCc1cc2c(O)c(-c3nc4ccccc4s3)c(=O)oc2cc1O	i
CCc1[nH]nc(S(=O)(=O)N2CCN(CC(C)C)CC2)c1C(=O)OC	i
O=C(CCCSc1ccccc1)Nc1ccccc1-c1nc2ccccc2[nH]1	i
COc1ccc(CCC(=O)NCCC(O)c2cccc3ccccc23)cc1 (configuration not stated)	i
CCOc1ccc(N2CCN(CC(=O)N3CCN(c4cc(C)ccc4C)CC3)C2=O)cc1	i
O=C(CSc1ncccc1-c1nc2ccccc2[nH]1)NCC1CCCO1 (configuration not stated)	i
COc1cc(Nc2c(C(=O)N3CCCC3)cnc3nc(C)ccc23)cc(OC)c1OC	i
O=c1[nH]c2nc(NCCc3cccs3)ncc2c(=O)n1-c1ccccc1	i
C=CCc1ccc(OC)c(OC(C)c2nc3ccccc3[nH]2)c1 (configuration not stated)	i
N#Cc1ccsc1NC(=O)C1CCN(S(=O)(=O)c2ccc(F)cc2)CC1	i
COc1ccccc1-n1c(-c2ccccc2)cn2c3c(=O)n(CC(C)=O)c(=O)n(C)c3nc12	i
COc1ccc(-n2ncc3c(=O)n(Cc4nc(-c5ccc(C)c(C)c5)no4)cnc32)cc1	i
